What all share (test): yeast three-hybrid, YBZ-1, SC-Leu-His + 0.5 mM 3-AT, 4 days
What all share (conditions): tags: N-Gal4 AD-HA kept; label: inside an RPR1-promoter hybrid RNA with tandem MS2 sites; ssRNA

The target of one test is PUM1 PUF domain R3-RPS (Homo sapiens, UniProt Q14671 828-1176, C935R;R936P;Q939S). The method in brief:
(§1)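 The interaction score is the logarithmic change in variant frequency from input to selection. It uses log2, with a pseudocount of 1 for absent variants, and frequencies came from PCR-amplified, Illumina-sequenced repeat regions. The libraries were Pumilio-1 PUF domains randomized at the three base-contacting residues per repeat, co-expressed with matching RNA elements in strain YBZ-1 (LexA–MS2 coat fusion, HIS3 reporter). Plating lasted four days on SC-Leu (input) or SC-Leu-His + 0.5 mM 3-AT (selection).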

In the next test the target is PUM1 PUF domain R5-GKD (Homo sapiens, UniProt Q14671 828-1176, C1007G;R1008K;Q1011D). The method in brief: as §1
For a further test, the target named is PUM1 PUF domain R5-GCR (Homo sapiens, UniProt Q14671 828-1176, C1007G;R1008C;Q1011R). The essentials:
as §1

For the next test, the target named is PUM1 PUF domain R2-GFD (Homo sapiens, UniProt Q14671 828-1176, N899G;Y900F;Q903D). The method in brief:
as §1

The target of the next test is T1, PUM1 PUF domain R6-NRQ (Homo sapiens, UniProt Q14671 828-1176, Y1044R).
T1 sequence: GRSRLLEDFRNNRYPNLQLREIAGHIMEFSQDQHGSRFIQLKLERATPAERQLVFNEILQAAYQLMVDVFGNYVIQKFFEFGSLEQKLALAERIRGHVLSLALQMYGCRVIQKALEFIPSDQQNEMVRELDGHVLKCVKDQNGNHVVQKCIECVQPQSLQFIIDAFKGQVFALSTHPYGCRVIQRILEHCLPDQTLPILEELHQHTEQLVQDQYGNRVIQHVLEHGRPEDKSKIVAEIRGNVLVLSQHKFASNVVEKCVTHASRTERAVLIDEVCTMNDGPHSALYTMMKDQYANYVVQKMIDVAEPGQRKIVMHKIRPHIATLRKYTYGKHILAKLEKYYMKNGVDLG
The essentials: as §1

The next test addresses PUM1 PUF domain R8-KFH (Homo sapiens, UniProt Q14671 828-1176, N1122K;Y1123F;Q1126H). The method in brief: as §1
For the next test, the target named is T2, PUM1 PUF domain R6-FYR (Homo sapiens, UniProt Q14671 828-1176, N1043F;Q1047R).
T2 sequence: T1 sequence with N216F, R217Y, Q220R
The method in brief:
as §1

A further test addresses PUM1 PUF domain R3-LYQ (Homo sapiens, UniProt Q14671 828-1176, C935L;R936Y). The method in brief: as §1
The target in another test is PUM1 PUF domain R4-SCM (Homo sapiens, UniProt Q14671 828-1176, N971S;H972C;Q975M). The method in brief: as §1
A further test deals with PUM1 PUF domain R8-KWW (Homo sapiens, UniProt Q14671 828-1176, N1122K;Y1123W;Q1126W). The method in brief: as §1

Substitutions are numbered along the chain they refer to.

On to “GGCUAGAACUAGUGGAUCCCCCGGCGCCCGGCGGCUCGAGCCCGGGUAAGUGUAAUUAGUCUGCAUGCCGCCGGGCGCCAUGCCUGCAGGUCGACUCUAGAAAACAUG”, for which, in the test with PUM1 PUF domain R3-RPS, the binding signal was 3.4 log2 enrichment (interaction score).
Take “GGCUAGAACUAGUGGAUCCCCCGGCGCCCGGCGGCUCGAGCCCGGGUAAGUGUCAAUAGUCUGCAUGCCGCCGGGCGCCAUGCCUGCAGGUCGACUCUAGAAAACAUG”: the binding signal is 2.2 log2 enrichment (interaction score) with PUM1 PUF domain R5-GKD and 5.08 log2 enrichment (interaction score) with PUM1 PUF domain R5-GCR.
The matching figures for “GGCUAGAACUAGUGGAUCCCCCGGCGCCCGGCGGCUCGAGCCCGGGUAAGUGUUAAUAGUCUGCAUGCCGCCGGGCGCCAUGCCUGCAGGUCGACUCUAGAAAACAUG”: 3.71 log2 enrichment (interaction score) and 3.22 log2 enrichment (interaction score).
In the case of “GGCUAGAACUAGUGGAUCCCCCGGCGCCCGGCGGCUCGAGCCCGGGUAAGUGUAAAGAGUCUGCAUGCCGCCGGGCGCCAUGCCUGCAGGUCGACUCUAGAAAACAUG”, the binding signal in the test with PUM1 PUF domain R2-GFD was 4.7 log2 enrichment (interaction score).
On to “GGCUAGAACUAGUGGAUCCCCCGGCGCCCGGCGGCUCGAGCCCGGGUAAGUGUAAAUAGUCUGCAUGCCGCCGGGCGCCAUGCCUGCAGGUCGACUCUAGAAAACAUG”, for which the binding signal with PUM1 PUF domain R6-NRQ is 7.58 log2 enrichment (interaction score); with PUM1 PUF domain R8-KFH, 2.89 log2 enrichment (interaction score); with PUM1 PUF domain R6-FYR, 4.96 log2 enrichment (interaction score); with PUM1 PUF domain R3-LYQ it was 3.33 log2 enrichment (interaction score); with PUM1 PUF domain R4-SCM, 2.65 log2 enrichment (interaction score); with PUM1 PUF domain R3-RPS, 0.42 log2 enrichment (interaction score). The binding signal with PUM1 PUF domain R8-KWW is 3.43 log2 enrichment (interaction score).
As for “GGCUAGAACUAGUGGAUCCCCCGGCGCCCGGCGGCUCGAGCCCGGGUAAGUGUACAUAGUCUGCAUGCCGCCGGGCGCCAUGCCUGCAGGUCGACUCUAGAAAACAUG”, the binding signal with PUM1 PUF domain R4-SCM is 3.79 log2 enrichment (interaction score).
Take “GGCUAGAACUAGUGGAUCCCCCGGCGCCCGGCGGCUCGAGCCCGGGUAAGCGUAAAUAGUCUGCAUGCCGCCGGGCGCCAUGCCUGCAGGUCGACUCUAGAAAACAUG”: the binding signal with PUM1 PUF domain R8-KFH was 3.24 log2 enrichment (interaction score); with PUM1 PUF domain R8-KWW, 5.85 log2 enrichment (interaction score).

Source of the values: PMC8384837, “Expanding the binding specificity for RNA recognition by a PUF domain”.
